In the library only some 1.9% were active in any assay of this set; here they are far more common.
PGE2 EP2 inh: human EP2 receptor antagonists, primary screen, TR-FRET cAMP, C6 glioma cells; 260,000 tested, 0.52% active; inhibition, % at 25 µM; AID 1422, 2008; C6 glioma cells expressing human EP2; cells stimulated with saturating PGE2;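 active = percent inhibition above 40 after rounding to a whole number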;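 note: rat C6 glioma host cells with rolipram phosphodiesterase inhibitor present; the protocol text gives 20 µM as final concentration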
Target sequence (P43116 whole entry, looked up): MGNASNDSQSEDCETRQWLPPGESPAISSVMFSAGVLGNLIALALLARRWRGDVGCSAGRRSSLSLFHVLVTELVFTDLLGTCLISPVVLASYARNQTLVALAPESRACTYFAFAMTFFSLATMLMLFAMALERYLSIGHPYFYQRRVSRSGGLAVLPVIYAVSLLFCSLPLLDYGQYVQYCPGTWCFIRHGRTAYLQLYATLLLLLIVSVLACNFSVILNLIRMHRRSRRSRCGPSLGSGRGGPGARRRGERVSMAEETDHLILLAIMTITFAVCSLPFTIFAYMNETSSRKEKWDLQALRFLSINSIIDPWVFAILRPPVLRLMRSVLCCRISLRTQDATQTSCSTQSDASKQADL
S1P4 ag: S1P4 receptor agonists, primary screen, cell-based. 220,000 tested, 0.35% active. Sphingosine 1-phosphate receptor 4 (Homo sapiens), O95977. S1P4-expressing cell line, agonist reporter assay. activation, % at 4.98 µM; in the data active = activation above about 11%
Pf gamet viab: late stage P. falciparum gametocyte viability inhibitors, primary screen, ATP luminescence, HTS; P. falciparum stage V gametocytes, 24 h; inhibition, % at 10.9 µM; 150,000 tested, 0.065% active;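 active = inhibition above the mean plus 3 SD of compounds within the control limits, set per campaign, cut at about 38% in these data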
S1P3 antag-1: S1P3 receptor antagonists, primary screen, cell-based; Sphingosine 1-phosphate receptor 3 (Homo sapiens), Q99500; CHO S1P3 NFAT-BLA reporter, FRET fluorescence, antagonist mode; inhibition, % at 4.98 µM; 170,000 tested, 0.27% active; AID 485, 2006;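 active = inhibition above the plate cutoff, the mean inhibition of test wells on that plate plus 3 SD, cut at about 28% in these data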;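 note: cells challenged with S1P at its EC80 of 0.8 µM; blue over green emission ratio from cleaved BLA substrate after 4 h stimulation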
Target sequence (Q99500 whole entry, looked up): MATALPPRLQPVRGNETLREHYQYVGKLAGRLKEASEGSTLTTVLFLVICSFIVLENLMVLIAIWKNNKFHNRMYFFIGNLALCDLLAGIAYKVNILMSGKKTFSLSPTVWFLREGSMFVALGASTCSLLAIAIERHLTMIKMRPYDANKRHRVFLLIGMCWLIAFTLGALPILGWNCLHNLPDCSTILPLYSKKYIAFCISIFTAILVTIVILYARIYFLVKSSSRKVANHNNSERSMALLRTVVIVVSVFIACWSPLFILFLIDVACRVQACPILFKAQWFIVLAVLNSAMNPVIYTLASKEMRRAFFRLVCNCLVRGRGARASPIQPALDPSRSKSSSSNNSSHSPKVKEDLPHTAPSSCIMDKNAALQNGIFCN
S1P4 antag: S1P4 receptor antagonists, primary screen, cell-based | S1P4-expressing cells, antagonist mode, reporter read-out | 220,000 tested, 0.26% active | AID 1510, 2009 | Sphingosine 1-phosphate receptor 4 (Homo sapiens), O95977 | inhibition, % at 4.98 µM; in the data active = inhibition above about 29%
EP2 modulator: EP2 receptor modulators, cAMP readout, primary screen, cell-based, HTRF cAMP, PGE2 stimulation. Prostaglandin E2 receptor EP2 subtype (Homo sapiens), P43116. EP2-expressing cells, cAMP HTRF FRET, PGE2 co-stimulation. induction, % at 25 µM. 260,000 tested, 0.83% active. AID 940, 2007;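 active = compounds whose cAMP rise, as percent of the full-agonist control response, exceeds 60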;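 note: rat C6 glioma line stably carrying human EP2 under a CMV promoter; the protocol text gives 20 µM as final concentration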
S1P3 antag-2: S1P3 receptor antagonists, retest, confirmation, cell-based | shares compounds with S1P3 antag-1 | CHO S1P3 NFAT-BLA reporter, FRET, antagonist mode | inhibition, % at 4.98 µM | 240 tested, 30% active;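 active = inhibition above the hit threshold that was computed for the earlier primary screen, cut at about 30% in these data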
Large screens that a line does not name were inactive (follow-up assays come after a bar, where shown).

CCN(CC)c1ccc2cc(-c3nc(-c4ccc(OC)cc4)cs3)c(=O)oc2c1	S1P3 antag-1 42.2 | S1P3 antag-2 97.1
COc1ccc(-n2c(C)nc3sc4c(c3c2=O)CCC4)cc1	S1P3 antag-1 103.5 | S1P3 antag-2 inactive
C=CCN1C(=O)C(CC(=O)Nc2ccc(OCCC)cc2)N(CCCN2CCN(Cc3ccccc3)CC2)C1=S (stereo not drawn)	S1P3 antag-1 38.4 | S1P3 antag-2 inactive
C/C(Cn1nnc2ccccc21)=N\NC(=O)c1cccc(Br)c1	S1P3 antag-1 28.9 (no result: Pf gamet viab) | S1P3 antag-2 inactive
Cc1nc(-c2ccccc2)[nH]c(=O)c1Oc1ccc(Cl)cc1Cl	none
CN(C)CCCN1C(=O)c2cccc3c([N+](=O)[O-])ccc(c23)C1=O	PGE2 EP2 inh 80.1, S1P3 antag-1 33.1, S1P4 antag 91.7 | S1P3 antag-2 inactive
Cc1cc(C)c(C)c(S(=O)(=O)N2CCN(C(=O)CCC(=O)N3CCOCC3)CC2)c1C	S1P3 antag-1 31.1 | S1P3 antag-2 inactive
O=C(Nc1ccccc1)C(c1ccccc1)C1CCCC1 (stereo not drawn)	S1P3 antag-1 52.4 | S1P3 antag-2 48.2
Cc1nc2scc(-c3ccc(Cl)cc3)c2c(=O)o1	none (no result: S1P3 antag-1)
CCc1cc2ccccc2nc1SCC(=O)Nc1nc(C)cs1	none (no result: S1P4 ag, Pf gamet viab, S1P3 antag-1, S1P4 antag)
CN1CCN(/N=C/c2ccc(-c3ccc([N+](=O)[O-])cc3Cl)o2)CC1	S1P3 antag-1 54.1 | S1P3 antag-2 inactive
Cc1nn(Cc2ccc(F)cc2)c(C)c1NC(=O)c1cc(-c2ccc3c(c2)OCO3)on1	none (no result: Pf gamet viab)
CN1CCc2c(n(CC(O)CN3CCN(CCO)CC3)c3ccccc23)C1=O (stereo not drawn)	S1P3 antag-1 40.9 | S1P3 antag-2 inactive
O=C(CN1CCN(Cc2ccccc2)CC1)NCCNc1ccc([N+](=O)[O-])cn1	S1P3 antag-1 50.6 (no result: Pf gamet viab) | S1P3 antag-2 inactive
CCN1/C(=C/c2sc(-c3ccccc3C)c[n+]2C)Sc2ccccc21	S1P3 antag-1 35.5 | S1P3 antag-2 38.3
CCCOC(=O)c1ccc(Oc2cn[nH]c2-c2ccc(O)cc2O)cc1	none
O=c1c2ccccc2n(CC(O)CN2CCCCC2)c2ccccc12 (stereo not drawn)	none
COc1ccccc1OCC(=O)Nc1ccc(S(=O)(=O)N2CCC(C)CC2)cc1	none (no result: S1P4 ag, Pf gamet viab, S1P3 antag-1, S1P4 antag)
CCC(C)NC(=O)Cc1c(OC)ccc2cc(Br)ccc12 (stereo not drawn)	S1P3 antag-1 32.7 | S1P3 antag-2 inactive
CCOC(=O)c1ccc(Oc2cn[nH]c2-c2ccc(O)cc2O)cc1	S1P3 antag-1 29.0 | S1P3 antag-2 inactive
Cc1sc2ncnc(NCC3COc4ccccc4O3)c2c1C (stereo not drawn)	S1P3 antag-1 32.1 | S1P3 antag-2 33.0
O=C(OCn1nnc2ccccc2c1=O)c1cc(-c2ccccc2Cl)nc2ccccc12	none
COc1ccccc1Nc1nc(C)cc(C)n1	none (no result: PGE2 EP2 inh, S1P4 ag, S1P3 antag-1, S1P4 antag, EP2 modulator)
Cc1ccc(-c2nc3ccccc3n2C)o1	none (no result: Pf gamet viab, S1P3 antag-1)
CC1CC(C)CN(CCC(=O)Nc2ccccc2)C1 (stereo not drawn)	none (no result: S1P4 ag, Pf gamet viab, S1P3 antag-1, S1P4 antag)
CC[C@H](Cn1nc(-c2cccs2)ccc1=O)NC(=O)c1ccc(OC2CSC2)cc1	none (no result: PGE2 EP2 inh, S1P4 ag, Pf gamet viab, S1P3 antag-1, S1P4 antag)
Cc1cc(C)c(C)c(S(=O)(=O)N2CCN(C(=O)c3ccco3)CC2)c1C	none (no result: PGE2 EP2 inh, S1P4 ag, S1P3 antag-1, S1P4 antag, EP2 modulator)
Cn1c(=O)c2[nH]c(C3CCCC3)nc2n(C)c1=O	none (no result: S1P4 ag, Pf gamet viab, S1P3 antag-1, S1P4 antag)
COc1ccc(-[n+]2c(C)cc(/C=C3\Sc4ccccc4N3C)cc2C)cc1	S1P3 antag-1 50.3 | S1P3 antag-2 30.2
CCOc1cc(C)c(S(=O)(=O)n2c([N+](=O)[O-])cnc2C)cc1C	none (no result: S1P4 ag, Pf gamet viab, S1P3 antag-1, S1P4 antag)
CCc1[nH]c2ccc(C(=O)Nc3cccc(C(=O)N4CCOCC4)c3)cc2c1C	none (no result: S1P4 ag, Pf gamet viab, S1P3 antag-1, S1P4 antag)
C[C@]12CCC(=O)C=C1CC[C@@H]1[C@@H]2C(=O)C[C@@]2(C)[C@H]1CC[C@]2(O)C(=O)CO	none (no result: Pf gamet viab)
C=CCC(NCc1ccco1)c1ccccc1 (stereo not drawn)	none (no result: S1P4 ag, Pf gamet viab, S1P3 antag-1, S1P4 antag)
CSc1ccccc1C(=O)NCCOc1cccc(C)c1	S1P3 antag-1 38.9 | S1P3 antag-2 inactive
CCCC(C)NC(=O)Cc1ccc(Br)cc1 (stereo not drawn)	none
O=C1c2cccc3c([N+](=O)[O-])ccc(c23)C(=O)N1CCc1ccccn1	none
Cc1ccc(C2(O)CC3CCC(C2)N3C(=O)C2CCC2)cc1 (stereo not drawn)	none (no result: S1P4 ag, Pf gamet viab, S1P3 antag-1, S1P4 antag)
CC(C)(C)c1nc2scc(-c3ccc(Br)cc3)c2c(=O)o1	S1P3 antag-1 28.5 (no result: Pf gamet viab) | S1P3 antag-2 inactive
c1ccc(-c2csc3ncnc(NCC4COc5ccccc5O4)c23)cc1 (stereo not drawn)	S1P3 antag-1 36.5 | S1P3 antag-2 inactive
CCc1ccc(NC(=O)CSc2nnc(CSc3nc(C)cc(C)n3)n2CC)cc1	none (no result: S1P4 ag, Pf gamet viab, S1P3 antag-1, S1P4 antag)
CCCc1nc2ccccc2c(C(=O)OC(C)C(=O)NCc2ccc3c(c2)OCO3)c1CC (stereo not drawn)	S1P3 antag-1 30.7 (no result: Pf gamet viab) | S1P3 antag-2 inactive
CCCc1nc2ccccc2c(C(=O)OCC(=O)NCc2ccc3c(c2)OCO3)c1CC	none
CCCNC(=O)Cn1cnc2sc(C(=O)N3CCN(Cc4ccc5c(c4)OCO5)CC3)c(C)c2c1=O	S1P3 antag-1 30.4 | S1P3 antag-2 inactive
CCn1cc(S(=O)(=O)Nc2cc(-c3ccccc3)ccc2OC)cn1	none (no result: S1P4 ag, Pf gamet viab, S1P3 antag-1, S1P4 antag)
COc1ccccc1-[n+]1c(C)cc(/C=C2\Sc3ccccc3N2C)cc1C	S1P3 antag-1 56.9 | S1P3 antag-2 39.3
Cc1[nH][nH]c(=O)c1N=Nc1ccc(S(N)(=O)=O)cc1	none (no result: PGE2 EP2 inh, S1P4 ag, S1P3 antag-1, S1P4 antag, EP2 modulator)
CCCn1c(C)cc(/C=C(\C#N)C(=O)OCC(=O)Nc2ccc(OC)c(Cl)c2)c1C	S1P3 antag-1 92.1 | S1P3 antag-2 inactive
Cc1cccc(OCC(=O)Nc2ccc3c(c2)nc(CN2CCCCC2)n3C)c1	S1P3 antag-1 30.5 | S1P3 antag-2 inactive
COc1cccc(OCc2nnc(SCC(=O)c3cc(F)ccc3O)o2)c1	none (no result: S1P4 ag, Pf gamet viab, S1P3 antag-1, S1P4 antag)
CC(Sc1nc(N)cc(N)n1)C(=O)Nc1cccc2ccccc12 (stereo not drawn)	none (no result: S1P4 ag, Pf gamet viab, S1P3 antag-1, S1P4 antag)
COc1ccc(C2(O)CCN(CC(=O)Nc3nnc(C)s3)CC2)cc1	none (no result: PGE2 EP2 inh, S1P4 ag, Pf gamet viab, S1P3 antag-1, S1P4 antag)
CC(C)(C)c1ccc(C(=O)Nc2cccc3c(=O)[nH][nH]c(=O)c23)cc1	S1P3 antag-1 38.4 | S1P3 antag-2 inactive
C=CCNC(=S)Nc1ccc(Cl)c(S(=O)(=O)N2CCOCC2)c1	S1P3 antag-1 69.6 | S1P3 antag-2 inactive
